Only some compounds are listed: those with a hit (about 0.84% of all), similar ones and a draw of the others.
PPARg SRC3 recr – PPARgamma-driven SRC-3 recruitment agonism. P37231. biochemical PPARgamma/SRC-3 coactivator recruitment assay. activation, % at 8 µM. 0.26% of 200,000 active; in the data active means activation above about 23%;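 further: 0% = DMSO and 100% = reference agonist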
Target sequence (P37231 whole entry, looked up): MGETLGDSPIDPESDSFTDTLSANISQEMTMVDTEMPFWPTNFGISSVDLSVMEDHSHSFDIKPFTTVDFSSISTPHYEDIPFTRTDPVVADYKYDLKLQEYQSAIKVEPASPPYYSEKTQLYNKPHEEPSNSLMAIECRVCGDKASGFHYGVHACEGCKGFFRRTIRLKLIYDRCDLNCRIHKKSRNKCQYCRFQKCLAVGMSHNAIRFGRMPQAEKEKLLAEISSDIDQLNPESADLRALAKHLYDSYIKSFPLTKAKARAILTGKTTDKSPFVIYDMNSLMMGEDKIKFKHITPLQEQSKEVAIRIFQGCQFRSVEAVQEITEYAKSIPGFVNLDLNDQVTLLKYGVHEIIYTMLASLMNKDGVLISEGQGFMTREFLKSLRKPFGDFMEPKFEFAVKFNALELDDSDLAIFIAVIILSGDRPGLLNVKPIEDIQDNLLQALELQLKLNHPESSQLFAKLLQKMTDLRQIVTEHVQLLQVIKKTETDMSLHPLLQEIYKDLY
SRC3 TRFRET art – flags TR-FRET format artefacts in PPARgamma SRC-3 recruitment agonist screen | TR-FRET artefact counter-screen, PPARgamma/SRC-3 format; stronger effect = higher value | TR-FRET ratio at 8 µM | 0.39% of 99,000 active; in the data active means TR-FRET ratio above about 2000
TR-FRET SRC-2 ct – counter-screen for PPARgamma SRC-2 recruitment agonists: TR-FRET artefact; stronger effect = higher value; TR-FRET ratio at 8 µM; 0.4% of 200,000 active; in the data active means TR-FRET ratio above about 2000
PPARg SRC2 recr – promotes SRC-2 coactivator recruitment by human PPARgamma. P37231. PPARgamma LBD-SRC-2 recruitment, biochemical. activation, % at 8 µM. 0.34% of 200,000 active. AID 1032;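 further: 0% = vehicle and 100% = reference agonist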
PPARg SRC-1 ag – promotes SRC-1 coactivator recruitment by human PPARgamma; P37231; PPARgamma-SRC-1 coactivator recruitment biochemical assay; activation, % at 8 µM; 0.41% of 200,000 active; AID 631; in the data active means activation above about 19%;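 further: 0% = DMSO and 100% = reference agonist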
SRC1 TRFRET art – TR-FRET artefact, counter-screen to PPARgamma/SRC-1 agonist assay; AID 1051; TR-FRET ratio at 8 µM; TR-FRET detection artefact counter-screen, emission ratio; stronger effect = higher value; 0.34% of 99,000 active; in the data active means TR-FRET ratio above about 2300
PPARg SRC2 conf – confirmation of agonists of SRC-2 recruitment by human PPARgamma; shares compounds with PPARg SRC3 recr; biochemical SRC-2 recruitment by PPARgamma; activation, % at 8 µM; 52% of 790 active; AID 1297;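 further: 0% = vehicle alone and 100% = reference agonist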
PPARg SRC1 conf – human PPARgamma SRC-1 recruitment agonism, confirmation; shares compounds with PPARg SRC3 recr; PPARgamma–SRC-1 coactivator recruitment biochemical assay; activation, % at 8 µM; 43% of 790 active; AID 1300; in the data active means activation above about 20%;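 further: 0% = vehicle wells and 100% = reference agonist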
PPARg SRC3 conf – confirmation of agonists of SRC-3 recruitment by human PPARgamma; 29% of 790 active; activation, % at 8 µM; biochemical PPARgamma-SRC-3 coactivator recruitment, agonist mode; shares compounds with PPARg SRC3 recr; in the data active means activation above about 24%;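 further: 0% = vehicle wells and 100% = reference agonist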
* = called active by the depositor. Unless noted, no stated cut-off is given here; in the data, active means activation above about 22%; inactive means the rest.

Results for c1cncc(CNC2CCCC2)c1 ?
PPARg SRC3 recr: -1; SRC3 TRFRET art: 1585; TR-FRET SRC-2 ct: 1583; PPARg SRC2 recr: 0; PPARg SRC-1 ag: 40*; SRC1 TRFRET art: 3393*

What do the screens show for `Cc1cccc(N=Cc2c(O)n(-c3ccccc3C)c(=O)[nH]c2=O)c1`?
PPARg SRC3 recr: -10; TR-FRET SRC-2 ct: 1341; PPARg SRC2 recr: 0; PPARg SRC-1 ag: -2

What do the screens show for `Cn1c(=O)n(CC(=O)N2CCC3(CC2)OCCO3)c(=O)c2ccccc21`?
PPARg SRC3 recr: -2; SRC3 TRFRET art: 1562; TR-FRET SRC-2 ct: 1560; PPARg SRC2 recr: 4; PPARg SRC-1 ag: -3; SRC1 TRFRET art: 1688

Results for NNC(=O)c1ccc(Cl)cc1 ?
PPARg SRC3 recr: 1; SRC3 TRFRET art: 1522; TR-FRET SRC-2 ct: 1623; PPARg SRC2 recr: 5; PPARg SRC-1 ag: 1; SRC1 TRFRET art: 1856

Results for Cc1cccc(NP(=O)(Oc2ccccc2F)Oc2ccccc2F)c1C ?
PPARg SRC3 recr: 2; SRC3 TRFRET art: 1742; TR-FRET SRC-2 ct: 1715; PPARg SRC2 recr: -4; PPARg SRC-1 ag: 7; SRC1 TRFRET art: 2320*

What do the screens show for `COC(=O)c1c(N)n(Cc2ccc(OC)cc2)c2nc3ccccc3nc12`?
PPARg SRC3 recr: 2; SRC3 TRFRET art: 1451; TR-FRET SRC-2 ct: 1618; PPARg SRC2 recr: 2; PPARg SRC-1 ag: 20; SRC1 TRFRET art: 2577*

What do the screens show for `O=C(CSc1ccccc1)N1CCC2(CC1)OCCO2`?
PPARg SRC3 recr: 12; TR-FRET SRC-2 ct: 1402; PPARg SRC2 recr: 1; PPARg SRC-1 ag: 0

Results for CC(C)(C)C(=O)OCC12CCC(O1)C1(C)C(=O)OCC21 (stereo not given) ?
PPARg SRC3 recr: 4; SRC3 TRFRET art: 1633; TR-FRET SRC-2 ct: 1654; PPARg SRC2 recr: 2; PPARg SRC-1 ag: -1; SRC1 TRFRET art: 1795

What do the screens show for `COc1ccc(C(=O)C23CN4CN(CN(C4)C2)C3)cc1`?
PPARg SRC3 recr: -6; SRC3 TRFRET art: 1554; TR-FRET SRC-2 ct: 1613; PPARg SRC2 recr: 3; PPARg SRC-1 ag: -6; SRC1 TRFRET art: 1575

Results for CN(C)c1ccc(/C=C/C=C2/C(=O)NC(=O)N(c3ccccc3)C2=O)cc1 ?
PPARg SRC3 recr: 50*; SRC3 TRFRET art: 2895*; TR-FRET SRC-2 ct: 2441*; PPARg SRC2 recr: 29*; PPARg SRC-1 ag: 49*; SRC1 TRFRET art: 2995*; PPARg SRC2 conf: 70*; PPARg SRC1 conf: 47*; PPARg SRC3 conf: 47*

How did COc1ccc(C(=O)C(C)(C)NO)cc1 do in these assays?
PPARg SRC3 recr: 27*; TR-FRET SRC-2 ct: 1650; PPARg SRC2 recr: 3; PPARg SRC-1 ag: 2

Results for CCC(C)C1(CC)C(=O)NC(=O)N=C1N (stereo not given) ?
PPARg SRC3 recr: 0; SRC3 TRFRET art: 1541; TR-FRET SRC-2 ct: 1522; PPARg SRC2 recr: -12; PPARg SRC-1 ag: -6; SRC1 TRFRET art: 1654

What do the screens show for `Cn1c(=O)cc(SCC(=O)N2CCC3(CC2)OCCO3)c2ccccc21`?
PPARg SRC3 recr: 60*; TR-FRET SRC-2 ct: 2418*; PPARg SRC2 recr: 39*; PPARg SRC-1 ag: 44*; PPARg SRC2 conf: 33*; PPARg SRC1 conf: 20*; PPARg SRC3 conf: 23

What do the screens show for `COc1ccc(-c2cc(=Nc3ccccc3)c3cc(C)ccc3o2)cc1`?
PPARg SRC3 recr: -6; SRC3 TRFRET art: 1387; TR-FRET SRC-2 ct: 1332; PPARg SRC2 recr: 3; PPARg SRC-1 ag: 15; SRC1 TRFRET art: 2615*

How did O/N=C1/C(=C\c2ccccc2)N2CCC1CC2 do in these assays?
PPARg SRC3 recr: 4; TR-FRET SRC-2 ct: 1591; PPARg SRC2 recr: -1; PPARg SRC-1 ag: 11

What do the screens show for `CN1/C(=C\C=C\C2=[N+](C)c3ccc4ccccc4c3C2(C)C)C(C)(C)c2ccccc21`?
PPARg SRC3 recr: 70*; TR-FRET SRC-2 ct: 3050*; PPARg SRC2 recr: 84*; PPARg SRC-1 ag: 42*; PPARg SRC2 conf: 49*; PPARg SRC1 conf: 39*; PPARg SRC3 conf: 37*
